Experimental data reported in PubChem BioAssay.
Active and inactive are the calls of the source. Unless noted, no rule for the calls is given here.

Experiments:
[1] = resazurin metabolic signal in HepG2 cells – cell-based, resazurin fluorescence, 24 h, PK04 Diversity Set, profiling panel (AID 1172); settings: HepG2 viability, higher = more signal; also: test concentration not given here
[2] = budding yeast growth changes without added modifier – OD600, strain BY4716, 24 h, basal condition, primary screen (AID 1173); settings: S. cerevisiae BY4716 growth, OD600, 24 h; higher = more signal, called active from +8 up or from −8 down
[3] = viability profiling in MM1S myeloma cells – cell-based, resazurin fluorescence, basal, 24 h, PK04 Diversity Set, profiling panel (AID 1174); settings: higher = more signal, called active from +8 up or from −8 down;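 also: MM1S multiple myeloma cell line; test concentration not given here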
[4] = biological target: Dihydroorotate dehydrogenase (quinone), mitochondrial (Plasmodium falciparum (isolate 3D7)) (UniProt Q08210); assay: inhibition of P. falciparum DHODH – biochemical, C-terminal His tag, absorbance 600 nm, primary screen (AID 1175); settings: PfDHODH enzyme, DCIP absorbance 600 nm; higher = more signal, called active from +8 up or from −8 down;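 also: recombinant parasite enzyme with a five histidine tag at its C terminus; test concentration not given here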
Dihydroorotate dehydrogenase (quinone), mitochondrial (Plasmodium falciparum (isolate 3D7)), sequence (Q08210 whole entry, looked up): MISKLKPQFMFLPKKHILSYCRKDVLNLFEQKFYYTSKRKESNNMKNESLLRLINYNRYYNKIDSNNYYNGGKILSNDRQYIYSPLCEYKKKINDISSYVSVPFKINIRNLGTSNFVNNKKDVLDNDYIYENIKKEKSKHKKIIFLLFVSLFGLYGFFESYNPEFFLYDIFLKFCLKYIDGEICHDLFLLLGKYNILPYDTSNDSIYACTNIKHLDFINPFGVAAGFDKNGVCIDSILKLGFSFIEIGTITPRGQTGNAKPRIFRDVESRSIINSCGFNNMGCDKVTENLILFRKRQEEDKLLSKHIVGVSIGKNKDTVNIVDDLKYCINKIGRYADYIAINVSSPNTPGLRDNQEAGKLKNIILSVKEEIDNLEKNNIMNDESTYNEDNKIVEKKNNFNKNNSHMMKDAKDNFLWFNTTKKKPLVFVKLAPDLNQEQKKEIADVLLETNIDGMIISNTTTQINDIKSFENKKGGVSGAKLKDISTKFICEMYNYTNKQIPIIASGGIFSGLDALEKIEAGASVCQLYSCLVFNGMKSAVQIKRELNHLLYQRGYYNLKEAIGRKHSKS

[5] = inhibition of PAO1 biofilm formation – strain PAO1, LB-PBS medium, absorbance 600 nm, primary screen (AID 1176); also: test concentration not given here; settings: P. aeruginosa PAO1 growth/biofilm, A600, 12 h; higher = more signal
[6] = growth modulation of vineyard yeast isolate – strain RM11-1a, OD600, basal, 24 h, primary screen (AID 1177);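 also: cultures grown under basal conditions with no added stressor; test concentration not given here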; settings: S. cerevisiae RM11-1a growth, OD600, 24 h; higher = more signal, called active from +8 up or from −8 down
[7] = growth of efflux-deficient E. coli DRC39 – strain DRC39, OD650, 24 h, E. coli filamentation inducers, primary screen (AID 1178);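 also: growth measured as culture turbidity by optical density at 650 nm; test concentration not given here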; settings: E. coli DRC39 acrAB, higher = more signal, called active from +8 up or from −8 down
[8] = growth of efflux-deficient E. coli DRC39 – strain DRC39, OD650, 48 h, E. coli filamentation inducers, primary screen (AID 1179);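 also: screen aims at cell division blockers that make cells filament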; settings: E. coli DRC39 delta-acrAB growth, higher = more signal, called active from +8 up or from −8 down
[9] = viability profiling in RPMI8226 myeloma cells – cell-based, resazurin fluorescence, basal, 24 h, PK04 Diversity Set, profiling panel (AID 1180); settings: higher = more signal;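 also: RPMI8826 multiple myeloma cell line at 5000 cells per well; test concentration not given here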
[10] = biological target: E3 ubiquitin-protein ligase XIAP (Homo sapiens) (UniProt P98170); assay: small molecules binding XIAP protein – biophysical, small-molecule microarray, fluorescence 635 nm, primary screen (AID 1181); settings: higher = more signal;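 also: score merges 667 nm emission and signal to noise over triplicate slides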
E3 ubiquitin-protein ligase XIAP (Homo sapiens), sequence (P98170 whole entry, looked up): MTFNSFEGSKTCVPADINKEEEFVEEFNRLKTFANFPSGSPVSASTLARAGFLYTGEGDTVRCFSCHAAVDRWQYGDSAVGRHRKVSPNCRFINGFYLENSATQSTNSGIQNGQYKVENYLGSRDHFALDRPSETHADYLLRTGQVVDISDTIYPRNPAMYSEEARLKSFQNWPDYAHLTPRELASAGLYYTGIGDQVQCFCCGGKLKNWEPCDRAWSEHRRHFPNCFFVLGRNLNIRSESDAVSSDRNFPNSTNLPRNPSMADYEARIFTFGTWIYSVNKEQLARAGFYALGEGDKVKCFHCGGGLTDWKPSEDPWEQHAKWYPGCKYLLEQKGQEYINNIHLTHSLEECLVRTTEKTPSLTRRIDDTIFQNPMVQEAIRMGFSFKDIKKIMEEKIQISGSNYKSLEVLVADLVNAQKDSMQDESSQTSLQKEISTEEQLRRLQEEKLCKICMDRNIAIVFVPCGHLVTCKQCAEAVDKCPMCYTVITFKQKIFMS

SMILES: Cc1ccc([C@H]2C(C(=O)O)=C[C@@H](C(C)(C)C)N2S(=O)(=O)c2ccc(C)cc2)cc1
- z-score [1]: -0.553
- z-score [2]: -0.405 (inactive)
- z-score [3]: -0.648 (inactive)
- composite z-score [4]: -0.241 (inactive)
- z-score [5]: 0.353 (inactive)
- z-score [6]: -0.0566 (inactive)
- z-score [7]: -1.36 (inactive)
- z-score [8]: -0.387 (inactive)
- z-score [9]: -2.49
- composite z-score [10]: 0.193

SMILES: COc1cc(CO)cc(I)c1O[C@H]1C=C(C(=O)NCCO)C[C@@H](NCC2CCCCC2)[C@@H]1O
- z-score [1]: 0.361
- z-score [2]: -0.964 (inactive)
- z-score [3]: -0.221 (inactive)
- composite z-score [4]: -0.257 (inactive)
- z-score [5]: -0.107 (inactive)
- z-score [6]: -0.489 (inactive)
- z-score [7]: 1.45 (inactive)
- z-score [8]: 0.866 (inactive)
- z-score [9]: 0.428
- composite z-score [10]: 0.0831

SMILES: COCCCNC(=O)[C@@H]1c2ccccc2C(=O)N(C2Cc3ccccc3C2)[C@H]1c1ccc(CO)cc1
- z-score [1]: -0.138
- z-score [2]: -0.483 (inactive)
- z-score [3]: 0.354 (inactive)
- composite z-score [4]: -0.774 (inactive)
- z-score [5]: 0.388 (inactive)
- z-score [6]: -0.344 (inactive)
- z-score [7]: 0.722 (inactive)
- z-score [8]: 0.468 (inactive)
- z-score [9]: 0.653
- composite z-score [10]: -0.169

SMILES: COc1cc(NN2C(C(O)C3CCCCC3)C=CC3C(=O)N(C)C(=O)C32)cc(OC)c1OC (stereo not given)
- z-score [1]: -0.721
- z-score [2]: 1.28 (inactive)
- z-score [3]: -1.43 (inactive)
- composite z-score [4]: -0.187 (inactive)
- z-score [5]: 0.462 (inactive)
- z-score [6]: 0.668 (inactive)
- z-score [7]: -0.276 (inactive)
- z-score [8]: -0.498 (inactive)
- z-score [9]: -1.35
- composite z-score [10]: 0.279

SMILES: NCCCCCNC(=O)[C@H]1C[C@H]2C(=O)N[C@@H](Cc3ccccc3)C(=O)N2[C@H]1c1ccc(O)cc1
- z-score [1]: -0.255
- z-score [2]: -0.53 (inactive)
- z-score [3]: -0.115 (inactive)
- composite z-score [4]: 1.21 (inactive)
- z-score [5]: 0.351 (inactive)
- z-score [6]: -0.334 (inactive)
- z-score [7]: 0.442 (inactive)
- z-score [8]: 0.69 (inactive)
- z-score [9]: -0.518
- composite z-score [10]: 0.157

SMILES: O=C1[C@@]23C=C(Br)[C@H](C[C@@H]2COC3)[C@@]12CO2
- z-score [1]: -0.198
- z-score [2]: -0.237 (inactive)
- z-score [3]: -0.402 (inactive)
- composite z-score [4]: 0.571 (inactive)
- z-score [5]: 0.224 (inactive)
- z-score [6]: 0.254 (inactive)
- z-score [7]: -0.417 (inactive)
- z-score [8]: -0.0396 (inactive)
- z-score [9]: -0.373
- composite z-score [10]: -0.102

SMILES: O=C1C2C=CC(C(O)c3cccc(O)c3)N(Nc3ccccc3)C2C(=O)N1c1ccccc1 (stereo not given)
- z-score [1]: -0.491
- z-score [2]: -0.774 (inactive)
- z-score [3]: -1.05 (inactive)
- composite z-score [4]: -0.791 (inactive)
- z-score [5]: 0.67 (inactive)
- z-score [6]: 0.196 (inactive)
- z-score [7]: -0.0671 (inactive)
- z-score [8]: 0.0995 (inactive)
- z-score [9]: -0.985
- composite z-score [10]: -0.0806
